Laboratory results reported in PubChem BioAssay (Tox21).
Inconclusive results are not listed. The source made the active and inactive calls. Unless noted, the call rests on the fitted dose curve.

Columns and labels:
[1] = Nuclear factor erythroid 2-related factor 2/antioxidant responsive element (Nrf2/ARE) small molecule agonists: qHTS cell viability counter screen in human keratinocytes (AID 1919968; active means well fitted curve in the direction sought with a large enough effect in the repeat runs; an effect the other way counts as inactive or inconclusive; further: nearly all actives have a fitted effect of over 55% in size)
Outline: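 Stably transfected HaCaT (KeratinoSens), 1,500/well. Test agents in DMSO were applied for 23 h, 37 C/5% CO2. CellTiter-Fluor was incubated 1 h before the fluorescence read.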

[2] = Nuclear factor erythroid 2-related factor 2/antioxidant responsive element (Nrf2/ARE) small molecule agonists: luciferase reporter gene qHTS assay in human keratinocytes (AID 1919969); further: nearly all actives have a fitted effect of over 35% in size
[3] = biological target: Gonadotropin-releasing hormone receptor (Homo sapiens) (UniProt P30968); assay: Human gonadotropin-releasing hormone receptor (GnRHR) small molecule agonists, calcium flux assay in GnRHR-HEK293 cells (AID 1920063); further: nearly all actives have a fitted effect of over 35% in size
Outline: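 Stable human GnRHR HEK293 line. 18 h plating, then calcium dye for 1 h at 37 C. Agonist-mode compound addition from DMSO stocks; fluorescence monitored 3 min.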

[4] = biological target: KiSS-1 receptor (Homo sapiens) (UniProt Q969F8); assay: Human kisspeptin (KISS1R) small molecule agonists, calcium flux assay in KISS1R-HEK293 cells (AID 1920064; active means well fitted curve in the direction sought with a large enough effect in the repeat runs; an effect the other way counts as inactive or inconclusive)
Outline: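 After overnight (18 h) culture at 37 C/5% CO2, human KISS1R-HEK293 cells received calcium dye for 1 h, then test compound; emission at 540 nm (excitation 480 nm) was tracked for 3 min.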

[5] = G protein-coupled receptor (GPCR) small molecule agonists, calcium flux assay: HEK293 wild type cell line counter screen (AID 1920065)
Outline: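 Following 18 h incubation at 37 C/5% CO2, plates got calcium dye for 1 h; compounds, ATP or DMSO were then pinned in and fluorescence followed kinetically (480/540 nm).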

[6] = p53 small molecule agonists, cell-based qHTS assay with human liver microsomes (AID 1963577)
Outline: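 Cells carrying a p53-responsive bla reporter were rested 5 h (37 C, 5% CO2) before compound transfer. Human liver microsomes plus NADPH, 0.5 mg/mL final apiece, supplied metabolism during the 16 h 37 C exposure.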

[7] = p53 small molecule agonists, cell-based qHTS assay with rat liver microsomes (AID 1963578)
Outline: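 Fluorescence from a beta-lactamase reporter under a p53 response element was measured after cells had been incubated 16 h at 37 C with test compound and rat liver microsomes plus NADPH (0.5 mg/mL final each).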

[8] = p53 small molecule agonists, cell-based qHTS assay with human liver microsomes: qHTS cell viability counter screen (AID 1963579); further: nearly all actives have a fitted effect of over 45% in size
Outline: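 Seed p53RE-bla cells at 4,000 per well; incubate 5 h at 37 C; add compound, human liver microsomes and NADPH; incubate 16 h at 37 C; add CellTiter-Glo; after 30 min at room temperature, read luminescence.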

[9] = p53 small molecule agonists, cell-based qHTS assay with rat liver microsomes: qHTS cell viability counter screen (AID 1963580); further: nearly all actives have a fitted effect of over 45% in size
Outline: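 Counter screen for cytotoxicity under metabolic activation: rat liver microsomes and NADPH, 0.5 mg/mL final each, added with compounds to p53RE-bla HCT-116 cells; 16 h at 37 C, then ATP luminescence read.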

[10] = p53 small molecule agonists, cell-based qHTS assay: qHTS cell viability counter screen (AID 1963581); further: nearly all actives have a fitted effect of over 45% in size
Outline: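 qHTS counter screen: 16 h compound exposure at 37 C of p53RE-bla HCT-116 cells (4,000 per well, seeded 5 h prior), cell viability by ATP luminescence.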

[11] = p53 small molecule agonists, cell-based qHTS assay (AID 1963582; active means well fitted activation curve with a large enough effect in the signal ratio in the repeat runs, not every such curve was filed as active; the % refers to the signal ratio)
Outline: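 Measured: fluorescence from cleaved LiveBLAzer substrate. System: p53RE-bla cells, 16 h compound treatment at 37 C, 2 h substrate step at room temperature.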

[12] = biological target: 5-hydroxytryptamine receptor 2A (Homo sapiens) (UniProt P28223); assay: 5-hydroxytryptamine receptor 2A (HTR2A) small molecule antagonists, cell-based qHTS assay (AID 1963586); further: nearly all actives have a fitted effect of over 45% in size
Outline: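 CHO cells stably expressing human HTR2A were plated for 18 h at 37 C, then loaded with calcium dye for 1 h. Compounds were preincubated 5 min at room temperature before DOI (4 nM solution) was added. Kinetic fluorescence was read for 3 min.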

[13] = biological target: 5-hydroxytryptamine receptor 2A (Homo sapiens) (UniProt P28223); assay: 5-hydroxytryptamine receptor 2A (HTR2A) small molecule agonists, cell-based qHTS assay (AID 1963587); further: nearly all actives have a fitted effect of over 30% in size
Outline: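 HTR2A-CHO cells, plated 18 h at 37 C/5% CO2, dye-loaded 1 h at 37 C; compounds in DMSO added by pin tool (agonist mode). Intracellular calcium flux read as kinetic fluorescence on FDSS over 2 min at 1 s intervals.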

[14] = biological target: Muscarinic acetylcholine receptor M1 (Homo sapiens) (UniProt P11229); assay: Cholinergic receptor muscarinic 1 (CHRM1) small molecule antagonists, cell-based qHTS assay (AID 1963588); further: nearly all actives have a fitted effect of over 40% in size
Outline: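 Compounds were tested at 15 concentrations in three independent runs. Dye-loaded CHRM1-CHO cells were exposed 5 min at room temperature before stimulation by acetylcholine added at 50nM. Intracellular calcium was read kinetically on FDSS for 3 min.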

[15] = biological target: Muscarinic acetylcholine receptor M1 (Homo sapiens) (UniProt P11229); assay: Cholinergic receptor muscarinic 1 (CHRM1) small molecule agonists, cell-based qHTS assay (AID 1963589); further: nearly all actives have a fitted effect of over 35% in size
Outline: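 Kinetic fluorescence (1 s intervals) of calcium-sensitive dye in human M1 CHO cells after compound addition; cells pre-incubated 18 h at 37 C/5% CO2 and dye-loaded 1 h.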

[16] = cAMP Responsive Elements (CRE) small molecule agonists, cell-based qHTS assay (AID 1963590)
Outline: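 Test agents in DMSO were incubated 3 h at 37 C/5% CO2 with CRE-bla HEK 293T cells seeded 18 h earlier; LiveBLAzer B/G FRET substrate was added and read after 2 h at room temperature.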

[17] = cAMP Responsive Elements (CRE) small molecule antagonists, cell-based qHTS assay (AID 1963591; active means well fitted inhibition curve with a large enough effect in the signal ratio in the repeat runs, not every such curve was filed as active; the % refers to the signal ratio)
Outline: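 Reporter line CRE-bla HEK 293T in dialyzed-FBS DMEM; cells preincubated 18 h, treated 3 h with compound plus NKH477 (0.25 uM final); LiveBLAzer FRET, 2 h RT.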

[18] = biological target: Beta-2 adrenergic receptor (Homo sapiens) (UniProt P07550); assay: Adrenergic beta2 receptor (ADRB2) small molecule antagonists, cell-based qHTS assay (AID 1963592); further: series mostly up to about 92 µM; nearly all actives have a fitted effect of over 50% in size
Outline: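 Assay format: CHO-ADRB2 cells, 18-20hr seeding at 37C/5% CO2, then compound plus 1nM isoproterenol agonist mix for 0.5hr RT. Homogeneous time-resolved fluorescence cAMP detection after 1hr, expressed as 665/615 nm ratio.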

[19] = biological target: Beta-2 adrenergic receptor (Homo sapiens) (UniProt P07550); assay: Adrenergic beta2 receptor (ADRB2) small molecule agonists, cell-based qHTS assay (AID 1963593);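 further: CHO cells stably overexpressing human ADRB2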
Outline: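 CHO cells stably over-expressing ADRB2 were plated overnight at 37C, then dosed with compounds plus a stimulation mix containing 100uM IBMX and 25uM Ro-20-1724 for 0.5hr at room temperature. cAMP was measured by HTRF competition, 1hr.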

[20] = biological target: D(2) dopamine receptor (Homo sapiens) (UniProt P14416); assay: Dopamine D2 receptor (DRD2) small molecule agonists, cell-based qHTS assay (AID 1963594); further: nearly all actives have a fitted effect of over 35% in size
Outline: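 HEK293 cells stably expressing DRD2 were cultured 24 h at 37 C, then given Ro20-1724 (0.1 mM final) and compounds for 10 min at room temperature. NKH477 (200nM) was then added for 30 min. cAMP was read by HTRF.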
On the % scale 0 is the no-effect control and ±100 the full control effect.

Sequence of 5-hydroxytryptamine receptor 2A (Homo sapiens) (P28223 whole entry, looked up): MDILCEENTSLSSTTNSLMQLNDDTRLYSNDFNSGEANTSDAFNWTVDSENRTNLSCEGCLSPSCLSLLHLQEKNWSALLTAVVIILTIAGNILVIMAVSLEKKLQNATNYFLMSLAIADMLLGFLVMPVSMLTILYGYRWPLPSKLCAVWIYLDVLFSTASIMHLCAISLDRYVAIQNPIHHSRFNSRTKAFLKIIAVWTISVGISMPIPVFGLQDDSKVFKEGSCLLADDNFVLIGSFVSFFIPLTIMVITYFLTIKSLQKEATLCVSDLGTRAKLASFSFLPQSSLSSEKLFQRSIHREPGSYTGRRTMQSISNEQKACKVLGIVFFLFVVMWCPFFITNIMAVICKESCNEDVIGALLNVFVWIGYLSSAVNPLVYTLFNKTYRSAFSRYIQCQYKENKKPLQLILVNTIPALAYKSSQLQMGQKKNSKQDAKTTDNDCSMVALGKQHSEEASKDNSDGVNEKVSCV
Sequence of Gonadotropin-releasing hormone receptor (Homo sapiens) (P30968 whole entry, looked up): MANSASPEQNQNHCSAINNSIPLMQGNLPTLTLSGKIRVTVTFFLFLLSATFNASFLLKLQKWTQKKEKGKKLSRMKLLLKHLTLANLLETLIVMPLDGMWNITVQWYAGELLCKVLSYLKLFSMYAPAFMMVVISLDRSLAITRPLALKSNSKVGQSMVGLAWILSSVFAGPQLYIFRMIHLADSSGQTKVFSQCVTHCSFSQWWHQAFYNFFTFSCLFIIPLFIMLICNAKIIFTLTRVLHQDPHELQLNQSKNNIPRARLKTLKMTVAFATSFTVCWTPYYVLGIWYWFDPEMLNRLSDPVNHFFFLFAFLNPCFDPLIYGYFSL
Sequence of Muscarinic acetylcholine receptor M1 (Homo sapiens) (P11229 whole entry, looked up): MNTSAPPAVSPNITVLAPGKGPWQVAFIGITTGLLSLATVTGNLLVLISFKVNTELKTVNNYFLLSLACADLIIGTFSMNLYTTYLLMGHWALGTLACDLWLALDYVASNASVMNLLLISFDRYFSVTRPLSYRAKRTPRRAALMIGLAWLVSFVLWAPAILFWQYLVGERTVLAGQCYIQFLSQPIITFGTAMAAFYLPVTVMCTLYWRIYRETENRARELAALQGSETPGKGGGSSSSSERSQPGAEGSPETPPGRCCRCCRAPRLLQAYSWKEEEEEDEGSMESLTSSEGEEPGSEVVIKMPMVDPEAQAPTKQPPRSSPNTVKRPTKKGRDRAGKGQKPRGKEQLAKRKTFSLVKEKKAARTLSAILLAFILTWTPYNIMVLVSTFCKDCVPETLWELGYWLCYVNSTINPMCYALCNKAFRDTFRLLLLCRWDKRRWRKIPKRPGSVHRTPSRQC
Sequence of KiSS-1 receptor (Homo sapiens) (Q969F8 whole entry, looked up): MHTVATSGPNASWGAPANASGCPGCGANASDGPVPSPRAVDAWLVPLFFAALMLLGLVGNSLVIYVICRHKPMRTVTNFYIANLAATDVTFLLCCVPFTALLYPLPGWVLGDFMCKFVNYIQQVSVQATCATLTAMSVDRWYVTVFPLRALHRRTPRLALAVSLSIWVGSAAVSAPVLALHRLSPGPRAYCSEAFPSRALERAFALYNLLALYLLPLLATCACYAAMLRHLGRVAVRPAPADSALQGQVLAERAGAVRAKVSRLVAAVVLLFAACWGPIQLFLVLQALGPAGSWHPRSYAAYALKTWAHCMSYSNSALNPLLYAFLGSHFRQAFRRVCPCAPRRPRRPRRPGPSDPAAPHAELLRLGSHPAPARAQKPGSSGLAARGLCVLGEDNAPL
Sequence of Beta-2 adrenergic receptor (Homo sapiens) (P07550 whole entry, looked up): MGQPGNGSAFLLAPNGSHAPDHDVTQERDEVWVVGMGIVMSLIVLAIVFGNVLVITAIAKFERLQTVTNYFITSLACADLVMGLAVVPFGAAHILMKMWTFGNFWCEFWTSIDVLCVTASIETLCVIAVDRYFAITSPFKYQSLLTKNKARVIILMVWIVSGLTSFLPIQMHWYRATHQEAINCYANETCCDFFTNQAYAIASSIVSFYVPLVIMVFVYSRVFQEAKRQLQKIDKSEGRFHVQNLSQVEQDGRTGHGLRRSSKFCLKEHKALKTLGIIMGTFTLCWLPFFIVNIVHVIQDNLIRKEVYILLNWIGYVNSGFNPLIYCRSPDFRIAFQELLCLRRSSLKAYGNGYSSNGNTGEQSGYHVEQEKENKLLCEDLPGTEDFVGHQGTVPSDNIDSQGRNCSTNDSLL
Sequence of D(2) dopamine receptor (Homo sapiens) (P14416 whole entry, looked up): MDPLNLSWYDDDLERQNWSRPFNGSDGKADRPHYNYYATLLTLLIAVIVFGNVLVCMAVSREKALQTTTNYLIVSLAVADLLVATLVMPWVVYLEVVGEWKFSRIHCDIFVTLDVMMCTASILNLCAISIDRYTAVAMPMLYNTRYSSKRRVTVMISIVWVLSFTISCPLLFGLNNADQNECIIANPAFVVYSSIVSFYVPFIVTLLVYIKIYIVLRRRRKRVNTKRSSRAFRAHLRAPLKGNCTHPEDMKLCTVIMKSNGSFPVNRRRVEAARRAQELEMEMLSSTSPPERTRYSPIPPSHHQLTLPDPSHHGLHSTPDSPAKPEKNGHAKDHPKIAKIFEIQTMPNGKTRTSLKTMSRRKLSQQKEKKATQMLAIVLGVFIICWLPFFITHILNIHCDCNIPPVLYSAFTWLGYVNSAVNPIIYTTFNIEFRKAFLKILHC

CCC(C)SSC(C)CC (stereo not given)
inactive: Potency [1] | Potency [2] | Potency [3] | Potency [4] | Potency [5] | Potency [6] | Potency [7] | Potency [8] | Potency [9] | Potency [10] | Potency [11] | Potency [12] | Potency [13] | Potency [14] | Potency [15] | Potency [16] | Potency [17] | Potency [18] | Potency [19] | Potency [20]

CC(C)C(=O)C(C)C
inactive: Potency [1] | Potency [2] | Potency [3] | Potency [4] | Potency [5] | Potency [6] | Potency [7] | Potency [8] | Potency [9] | Potency [10] | Potency [11] | Potency [12] | Potency [13] | Potency [14] | Potency [15] | Potency [16] | Potency [17] | Potency [18] | Potency [19] | Potency [20]

Cc1ccccc1S(=O)(=O)O
inactive: Potency [1] | Potency [2] | Potency [3] | Potency [4] | Potency [5] | Potency [6] | Potency [7] | Potency [8] | Potency [9] | Potency [10] | Potency [11] | Potency [12] | Potency [13] | Potency [14] | Potency [15] | Potency [16] | Potency [17] | Potency [18] | Potency [19] | Potency [20]

SCCSCCS
inactive: Potency [1] | Potency [2] | Potency [3] | Potency [4] | Potency [5] | Potency [6] | Potency [7] | Potency [8] | Potency [9] | Potency [10] | Potency [11] | Potency [12] | Potency [13] | Potency [14] | Potency [15] | Potency [16] | Potency [17] | Potency [18] | Potency [19] | Potency [20]

CC1C(C)(C)C2=C(C(=O)CCC2)C1(C)C (stereo not given)
inactive: Potency [1] | Potency [2] | Potency [3] | Potency [4] | Potency [5] | Potency [6] | Potency [7] | Potency [8] | Potency [9] | Potency [10] | Potency [11] | Potency [12] | Potency [13] | Potency [14] | Potency [15] | Potency [16] | Potency [17] | Potency [18] | Potency [19] | Potency [20]

C[C@@H]1NC(=O)[C@@H](N)CNC(=O)[C@H](C2CCNC(N)=N2)NC(=O)/C(=C/NC(N)=O)NC(=O)[C@H](CNC(=O)C[C@@H](N)CCCN)NC1=O (stereo not given in full)
inactive: activity change, negative = cytotoxicity [1] -0.202% [at 0.349 µM] | activity, positive = activation [2] -0.551% [at 0.349 µM] | activity change [3] -0.0026% [at 0.217 µM, active compounds read high] | activation [4] 4.86% [at 0.29 µM] | activation [5] -0.973% [at 0.217 µM] | activation [6] -0.0566% [at 0.249 µM] | activation [7] 0.811% [at 0.249 µM] | activity change, negative = cytotoxicity [8] 0.952% [at 0.249 µM] | activity change, negative = cytotoxicity [9] -3.72% [at 0.249 µM] | activity change, negative = cytotoxicity [10] -17.8% [at 0.249 µM] | activation [11] 5.76% [at 0.249 µM] | activity, negative = inhibition [12] 39.2% [at 0.233 µM] | activation [13] -0.558% [at 0.292 µM] | activity, negative = inhibition [14] -3.02% [at 0.232 µM] | activation [15] -0.0449% [at 0.29 µM] | activation [16] -0.384% [at 0.349 µM] | activity change, negative = inhibition [17] 0.0328% [at 0.349 µM] | activity change, negative = inhibition [18] 6.03% [at 0.349 µM] | activation [19] -2.39% [at 0.349 µM] | activation [20] -0.993% [at 0.349 µM]

CCN(CC)CC(=O)OCC(=O)[C@@]1(O)CC[C@H]2[C@@H]3CCC4=CC(=O)CC[C@]4(C)[C@H]3[C@@H](O)C[C@@]21C
inactive: Potency [1] | Potency [2] | Potency [3] | Potency [4] | Potency [5] | Potency [6] | Potency [7] | Potency [8] | Potency [9] | Potency [10] | Potency [11] | Potency [12] | Potency [13] | Potency [14] | Potency [15] | Potency [16] | Potency [17] | Potency [18] | Potency [19] | Potency [20]
